Measurements from PubChem BioAssay (EPA / NIEHS).
Calls of active or inactive are those of the source. Rule for the calls: active = hit-call score of the fitted dose curve at least 0.9, where 1 is the maximum; inactive = score below 0.9.

What was measured:
[1] = read-out: Interleukin-8 (IL8), CXCL8 (gene 3576); assay: BSK_CASM3C_IL8: BioMAP Diversity Plus: CASM3C Assay for Interleukin-8 (IL8) Biomarker Activity (AID 2283042); settings: primary human coronary artery smooth muscle cells; actives raise or lower the signal;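 note: IL-8 protein level quantified by ELISA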
[2] = read-out: Human Leukocyte Antigen - DR isotype (HLADR), HLA-DRA (gene 3122); assay: BSK_CASM3C_HLADR: BioMAP Diversity Plus: CASM3C Assay for Human Leukocyte Antigen - DR isotype (HLADR) Biomarker Activity (AID 2283043); settings: primary human coronary artery smooth muscle cells; actives raise or lower the signal;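 note: cell-surface HLA-DR protein level quantified by ELISA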
[3] = read-out: Macrophage colony-stimulating factor (MCSF), CSF1 (gene 1435); assay: BSK_CASM3C_MCSF: BioMAP Diversity Plus: CASM3C Assay for Macrophage colony-stimulating factor (MCSF) Biomarker Activity (AID 2283044); settings: primary human coronary artery smooth muscle cells; actives raise or lower the signal;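 note: M-CSF protein amount quantified by ELISA after 24 h exposure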
[4] = read-out: Low-density lipoprotein receptor (LDLR), LDLR (gene 3949); assay: BSK_CASM3C_LDLR: BioMAP Diversity Plus: CASM3C Assay for Low-density lipoprotein receptor (LDLR) Biomarker Activity (AID 2283045); settings: primary human coronary artery smooth muscle cells; actives raise or lower the signal;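 note: LDLR protein level on the cell surface quantified by ELISA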
[5] = read-out: Monocyte Chemoattractant Protein-1 (MCP1), CCL2 (gene 6347); assay: BSK_CASM3C_MCP1: BioMAP Diversity Plus: CASM3C Assay for Monocyte Chemoattractant Protein-1 (MCP1) Biomarker Activity (AID 2283046); settings: primary human coronary artery smooth muscle cells; actives raise or lower the signal;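 note: MCP-1 level quantified by ELISA 24 h after dosing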
[6] = BSK_CASM3C_Proliferation: Cell Proliferation Assessment in the BioMAP Diversity Plus: CASM3C Assay (AID 2283047); settings: primary human coronary artery smooth muscle cells;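 note: sulforhodamine B total protein stain as relative cell number at 560 nm; sub-confluent cells exposed 48 h before staining; fitted both ways against DMSO so gain or loss of cell number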
[7] = read-out: Monokine induced gamma interferon (MIG), CXCL9 (gene 4283); assay: BSK_CASM3C_MIG: BioMAP Diversity Plus: CASM3C Assay for Monokine induced gamma interferon (MIG) Biomarker Activity (AID 2283048); settings: primary human coronary artery smooth muscle cells; actives raise or lower the signal;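 note: MIG protein level measured by ELISA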
[8] = read-out: serum amyloid A (SAA), SAA1 (gene 6288); assay: BSK_CASM3C_SAA: BioMAP Diversity Plus: CASM3C Assay for serum amyloid A (SAA) Biomarker Activity (AID 2283049); settings: primary human coronary artery smooth muscle cells; actives raise or lower the signal;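 note: SAA protein level quantified by ELISA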
[9] = BSK_CASM3C_SRB: Viability Assessment in the BioMAP Diversity Plus: CASM3C Assay (AID 2283050); settings: primary human coronary artery smooth muscle cells;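 note: total protein by SRB staining as cytotoxicity measure in parallel cultures; cells exposed to compound for 24 h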
[10] = read-out: Thrombomodulin, THBD (gene 7056); assay: BSK_CASM3C_Thrombomodulin: BioMAP Diversity Plus: CASM3C Assay for Thrombomodulin Biomarker Activity (AID 2283051); settings: primary human coronary artery smooth muscle cells; actives raise or lower the signal;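 note: thrombomodulin protein level measured by ELISA 24 h after dosing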
[11] = read-out: Tissue Factor, F3 (gene 2152); assay: BSK_CASM3C_TissueFactor: BioMAP Diversity Plus: CASM3C Assay for Tissue Factor Biomarker Activity (AID 2283052); settings: primary human coronary artery smooth muscle cells; actives raise or lower the signal;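 note: cell surface tissue factor protein level read by ELISA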
[12] = read-out: Interferon-gamma inducible Protein 10 (IP10), CXCL10 (gene 3627); assay: BSK_hDFCGF_IP10: BioMAP Diversity Plus: hDFCGF Assay for Interferon-gamma inducible Protein 10 (IP10) Biomarker Activity (AID 2283053); settings: primary human foreskin fibroblasts; actives raise or lower the signal
Summary of the method: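 Cells: human dermal foreskin fibroblasts. Exposure: 24 h post-dosing. Detection: IP-10 ELISA, with values expressed against DMSO controls and fitted in both directions.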

[13] = read-out: Urokinase-type plasminogen activator receptor (uPAR), PLAUR (gene 5329); assay: BSK_CASM3C_uPAR: BioMAP Diversity Plus: CASM3C Assay for Urokinase-type plasminogen activator receptor (uPAR) Biomarker Activity (AID 2283054); settings: primary human coronary artery smooth muscle cells; actives raise or lower the signal;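 note: cell-surface uPAR protein level quantified by ELISA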
[14] = read-out: Vascular cell adhesion molecule 1 (VCAM1), VCAM1 (gene 7412); assay: BSK_CASM3C_VCAM1: BioMAP Diversity Plus: CASM3C Assay for Vascular cell adhesion molecule 1 (VCAM1) Biomarker Activity (AID 2283055); settings: primary human coronary artery smooth muscle cells; actives raise or lower the signal;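 note: VCAM-1 protein level quantified by ELISA on the cells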
[15] = read-out: Collagen III, COL3A1 (gene 1281); assay: BSK_hDFCGF_CollagenIII: BioMAP Diversity Plus: hDFCGF Assay for Collagen III Biomarker Activity (AID 2283056); settings: primary human foreskin fibroblasts; actives raise or lower the signal
Summary of the method: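 ELISA readout of Collagen III in human dermal (foreskin) fibroblasts, taken 24 h post-treatment. Gain or loss relative to DMSO vehicle fitted in both directions.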

[16] = read-out: Epidermal growth factor receptor (EGFR), EGFR (gene 1956); assay: BSK_hDFCGF_EGFR: BioMAP Diversity Plus: hDFCGF Assay for Epidermal growth factor receptor (EGFR) Biomarker Activity (AID 2283057); settings: primary human foreskin fibroblasts; actives raise or lower the signal
Summary of the method: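 Dosing human primary skin fibroblasts, then measuring surface EGFR by ELISA at 24 h, gives the endpoint; gains and losses relative to DMSO were fitted in both directions.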

[17] = read-out: Interleukin-8 (IL8), CXCL8 (gene 3576); assay: BSK_hDFCGF_IL8: BioMAP Diversity Plus: hDFCGF Assay for Interleukin-8 (IL8) Biomarker Activity (AID 2283058); settings: primary human foreskin fibroblasts; actives raise or lower the signal
Summary of the method: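 IL-8 levels read by ELISA at 24 hours after dosing human skin fibroblast cultures. Parallel SRB staining assessed overt cytotoxicity, and gain or loss of signal was fitted against DMSO control.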

[18] = BSK_hDFCGF_Proliferation: Cell Proliferation Assessment in the BioMAP Diversity Plus: hDFCGF Assay (AID 2283059); settings: primary human foreskin fibroblasts;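 note: curves fitted for both rise and fall of signal versus DMSO baseline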
Summary of the method: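 Steps: dose primary human dermal fibroblasts (foreskin); […] fix in 10% TCA; stain with 0.1% SRB; read 560 nm; fit gain or loss of signal against DMSO.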

[19] = read-out: Macrophage colony-stimulating factor (MCSF), CSF1 (gene 1435); assay: BSK_hDFCGF_MCSF: BioMAP Diversity Plus: hDFCGF Assay for Macrophage colony-stimulating factor (MCSF) Biomarker Activity (AID 2283060); settings: primary human foreskin fibroblasts; actives raise or lower the signal
Summary of the method: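 M-CSF levels read by ELISA at 24 h post-dosing in human skin fibroblasts. Parallel cultures stained with SRB assessed cytotoxicity at the same time point; response fitted in both directions against the DMSO baseline.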

[20] = BSK_hDFCGF_SRB: Viability Assessment in the BioMAP Diversity Plus: hDFCGF Assay (AID 2283061); settings: primary human foreskin fibroblasts;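 note: cells exposed to compound for 24 h before the read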
Summary of the method: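 Viability was read as total protein: after 10% TCA fixation, wells were stained with 0.1% sulforhodamine B and read at 560 nm. Primary human foreskin fibroblasts were dosed for 24 h, with bidirectional fitting versus DMSO.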

Measured: AC50

CCN(CC)C(=O)c1cccc(C)c1
inactive: all assays above

COC(=O)c1ccc(I)cc1S(=O)(=O)NC(=O)Nc1nc(C)nc(OC)n1
inactive: all assays above

CCCCOC(=O)C(C)Oc1ccc(Oc2ccc(C(F)(F)F)cn2)cc1 (stereo not given)
inactive: all assays above

CCCCCCC(C)OC(=O)COc1nc(F)c(Cl)c(N)c1Cl (stereo not given)
active: [1] 32.9 µM | [2] 31.9 µM | [3] 30.2 µM | [5] 29.9 µM | [6] 36.1 µM | [7] 31.6 µM | [8] 25.7 µM | [9] 35.3 µM | [10] 29.7 µM | [12] 13.5 µM | [14] 32.8 µM | [15] 20 µM | [17] 29.6 µM | [18] 6.82 µM | [19] 13.8 µM | [20] 14.9 µM
inactive: [4] | [11] | [13] | [16]

CCN(Cc1c(F)cccc1Cl)c1c([N+](=O)[O-])cc(C(F)(F)F)cc1[N+](=O)[O-]
active: [4] 13.5 µM | [6] 12.3 µM | [12] 30.6 µM | [13] 13.2 µM | [18] 4.89 µM
inactive: all other assays above

CSC(=O)c1cccc2nnsc12
active: [10] 20 µM
inactive: all other assays above
